Test results published in PubChem BioAssay (NCI).
About 83,000 compounds went through this panel and 20% of them were active in at least one assay; those are over-represented in the sample as a whole.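 Cell lines were cultured in 96-well plates, exposed to a single compound concentration, and assessed for percent growth 48 hours later.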 Calls of active or inactive are those of the source. How the source made its calls: active means growth percent below 10; inactive means the rest.

Key:
Experiment in all cases: NCI-60 one-dose screen, 48 h (100 = growth as untreated, 0 = no growth, -100 = all killed)
Details in all cases: 10 µM unless noted
[1] = test system: SR leukemia
[2] = test system: RPMI-8226 leukemia
[3] = test system: OVCAR-8 ovarian
[4] = test system: OVCAR-5 ovarian
[5] = test system: OVCAR-4 ovarian
[6] = test system: SK-OV-3 ovarian
[7] = test system: IGROV1 ovarian
[8] = test system: OVCAR-3 ovarian
[9] = test system: HS 578T breast
[10] = test system: NCI/ADR-RES ovarian

Measured: growth

CN1CCN(Cc2ccc(NC(=O)c3cncc(C#Cc4cnc(N)c5ncccc45)c3)cc2C(F)(F)F)CC1
active: [3] -29% | [4] -26.5% | [5] -21.9% | [6] 2.59% | [7] -50.8% | [9] -30.3% | [10] -55.3%
inactive: [1] 12.4% | [2] 19.5% | [8] 15.3%

O=C(CN1CCN(c2cc3c(cc2F)c(=O)c(C(=O)O)cn3C2CC2)CC1)N/N=C/c1ccco1
inactive: [1] 92.9% | [2] 101% | [3] 98.2% | [4] 85.1% | [5] 105% | [6] 88.8% | [7] 101% | [8] 107% | [9] 95.5% | [10] 103%

Cc1nc2sc(C(=O)Nc3cccc(Br)c3C)c(N)c2cc1C(O)c1ccccc1 (stereo not drawn)
active: [1] 7.47% | [2] 2.82% | [8] -2.75% | [10] 4.66%
inactive: [3] 12.2% | [4] 32.3% | [5] 47.1% | [6] 11.4% | [7] 15.5% | [9] 12.3%

O=C1Nc2ccccc2/C1=C\c1c[nH]c2ccc(Br)cc12
inactive: [1] 72.4% | [2] 73.9% | [3] 79.8% | [4] 80.4% | [5] 54.7% | [6] 66.5% | [7] 61.5% | [8] 72.5% | [9] 82.7% | [10] 57.7%

O=C1/C(=C/c2ccccn2)NC(=S)N1c1ccccc1Cl
inactive: [1] 19.3% | [2] 52.8% | [3] 30.4% | [4] 68.4% | [5] 34.9% | [6] 111% | [7] 46.1% | [8] 53.7% | [9] 72.5% | [10] 50.8%

CC(C)=CCNc1ncnc2c1ncn2C1OC(CO)C(O)C1O (stereo not drawn)
active: [1] 1.23% [1 mM] | [2] -40.1% [1 mM] | [3] -40.8% [1 mM] | [5] -2.16% [1 mM] | [6] -21.5% [1 mM] | [7] 4.13% [1 mM] | [8] -69.9% [1 mM] | [9] -16.8% [1 mM] | [10] -33.2% [1 mM]
inactive: [4] 19.2% [1 mM]

O=C1c2ccccc2C(=O)c2c1c(C(=O)NCc1ccccc1)c1ccccn21
inactive: [1] 90.9% | [2] 95.8% | [3] 93.9% | [4] 111% | [5] 105% | [6] 102% | [7] 97.8% | [8] 116% | [9] 97.9% | [10] 103%

CN1C(=O)/C(=C2\SC(=Nc3ccccc3)N(Nc3ccccc3)C2=O)c2ccccc21
inactive: [1] 117% | [2] 106% | [3] 102% | [4] 104% | [5] 111% | [6] 98% | [7] 79.5% | [8] 110% | [9] 107% | [10] 102%

C/C=C(\C)C(=O)N[C@H]1C(O)C[C@]2(C)C3CC[C@@]4(C)C(CC[C@@H]4C(C)N(C)C)C3CCC2C1O (stereo partly drawn)
inactive: [3] 84.2% | [4] 95% | [5] 24.2% | [6] 87.7% | [7] 66% | [8] 33.5% | [9] 71.5% | [10] 81.3%
active: [1] -30.4% | [2] -12.3%

CN(C)S(=O)(=O)Oc1ccc(-c2sc3cc(OS(=O)(=O)N(C)C)ccc3c2C(=O)c2ccc(OCCN3CCCCC3)cc2)cc1
active: [1] -20.2%
inactive: [2] 38.1% | [3] 43.8% | [4] 78.4% | [5] 49.7% | [6] 62.4% | [7] 81% | [8] 69.3% | [9] 59.7% | [10] 72.3%

O=C(Cc1ccccc1)Nc1cccc(N=Cc2ccccc2O)c1
inactive: [1] 117% | [2] 113% | [3] 98% | [4] 114% | [5] 102% | [6] 106% | [7] 111% | [8] 93.2% | [9] 108% | [10] 105%

Cc1ccc(/C=C/C(=O)c2ccc(-n3cc(CN4CCN(c5cc6c(cc5F)c(=O)c(C(=O)O)cn6C5CC5)CC4)nn3)cc2)cc1
inactive: [1] 63.2% | [2] 44.3% | [3] 62.5% | [4] 109% | [5] 94.8% | [6] 84.7% | [7] 69.9% | [8] 96% | [9] 80.5% | [10] 103%

Cc1ccc(S(=O)(=O)OCCCOS(=O)(=O)c2ccc(C)cc2)cc1
inactive: [1] 82.4% | [2] 76.2% | [3] 90% | [4] 125% | [5] 100% | [6] 115% | [7] 76.1% | [8] 107% | [9] 99.8% | [10] 116%

N#Cc1c(-c2ccccc2)nc(SCc2nnc(-c3ccc(Cl)cc3)o2)[nH]c1=O
inactive: [1] 105% | [2] 95.6% | [3] 93.6% | [4] 114% | [5] 106% | [6] 55.4% | [7] 103% | [8] 103% | [9] 93.8% | [10] 93.3%

[2H]C([2H])([2H])Oc1ccc(F)cc1/C=C/C(=O)/C=C(O)/C=C/c1cc(F)ccc1OC([2H])([2H])[2H]
inactive: [1] 69.4% | [2] 90% | [3] 88.8% | [4] 111% | [5] 84.3% | [7] 105% | [8] 95.6% | [9] 104%
